In PubChem BioAssay (NCATS) one finds viability (% of DMSO) and Potency data, which are given here for 31 compounds.

Several values for one entry are separate records, joined by “and”; a condition that tells them apart may be missing. Equal entries are not always repeated. Records with an inconclusive call do not appear. Activity calls are given as the source filed them. Calls follow the shape of the dose curve; as a rule, active = well fitted curve in the direction sought with a large enough effect; inconclusive = small, poorly fitted or top-dose-only effect, or another doubt; inactive = no such curve, though single readings can be large; an effect the other way counts as inactive or inconclusive.

A short description of experiment [1]: Quantitative High-Throughput drug screen in 47 multiple myeloma cell lines against the NCATS MIPE library collection: Karpas417_ECACC cell viability assay (AID 1918961). The conditions noted are these: Karpas417 myeloma viability, CellTiter-Glo ATP luminescence, 48 h; viability (% of DMSO): at 45.8 µM (top of the series) unless noted. Put shortly:
(§1)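 CellTiter-Glo ATP luminescence gave viability after 48 h compound treatment at 37C of 500 multiple myeloma cells per well. Normalisation used DMSO-only wells as 100% and media-only wells as 0% viability; primary qHTS of approved and investigational drugs.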

Experiment [2] can be described thus: Quantitative High-Throughput drug screen in 47 multiple myeloma cell lines against the NCATS MIPE library collection: KHM11_PLB cell viability assay (AID 1918962). Also: nearly all actives have a fitted effect of over 35% in size. Put shortly: (§2)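 Myeloma cells (500 per well) were exposed to MIPE 4.0 compounds by pin transfer and incubated 48 hours at 37C, 5% CO2. Viability was read as ATP by CellTiter-Glo luminescence, normalised to DMSO (100%) and media-only (0%) wells.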

The nature of experiment [3]: Quantitative High-Throughput drug screen in 47 multiple myeloma cell lines against the NCATS MIPE library collection: Karpas25_ECACC cell viability assay (AID 1918968; also: nearly all actives have a fitted effect of over 35% in size). Put shortly: as §1
The nature of experiment [4]: Quantitative High-Throughput drug screen in 47 multiple myeloma cell lines against the NCATS MIPE library collection: JIM3_ECACC cell viability assay (AID 1918963; also: nearly all actives have a fitted effect of over 35% in size). Put shortly:
as §2

Experiment [5] can be described thus: Quantitative High-Throughput drug screen in 47 multiple myeloma cell lines against the NCATS MIPE library collection: JIM1_ECACC cell viability assay (AID 1918964). Put shortly: as §1
Experiment [6] is described as follows: Quantitative High-Throughput drug screen in 47 multiple myeloma cell lines against the NCATS MIPE library collection: INA6_PLB cell viability assay (AID 1918965; also: nearly all actives have a fitted effect of over 55% in size). In outline:
as §1

Experiment [7] is described as follows: Quantitative High-Throughput drug screen in 47 multiple myeloma cell lines against the NCATS MIPE library collection: JJN3_DSMZ cell viability assay (AID 1918966; also: nearly all actives have a fitted effect of over 50% in size). Put shortly: as §1
Experiment [8] is described as follows: Quantitative High-Throughput drug screen in 47 multiple myeloma cell lines against the NCATS MIPE library collection: H1112_PLB cell viability assay (AID 1918967; also: nearly all actives have a fitted effect of over 30% in size). In outline: as §1
Experiment [9] is described as follows: Quantitative High-Throughput drug screen in 47 multiple myeloma cell lines against the NCATS MIPE library collection: KMS27_JCRB cell viability assay (AID 1918970). Also: nearly all actives have a fitted effect of over 30% in size. Put shortly: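 Each line is seeded at 500 cells per well and treated with library compounds for 48 hours under 37 °C, 5% CO2. CellTiter-Glo is then added for 5 min at room temperature before median relative luminescence is recorded.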
Potency is read from the fitted curve at half-maximal effect.

With `COc1ccc(-c2c(-c3ccc(O)cc3O)n[nH]c2C)cc1`, the viability (% of DMSO) in experiment [1] was 34.5% [at 92.2 µM] (active). For the same compound, the Potency entry in experiment [2] was “inactive”. Further, the Potency in experiment [3] is 27 µM (active).

On to `Cc1c(CN2CCN(C(=O)C(C)C)CC2)sc2c(N3CCOCC3)nc(-c3cnc(N)nc3)nc12`, for which the Potency in [2] is 0.132 µM (active); in experiment [4], 0.418 µM (active); in [5] it was 0.0132 µM (active); in experiment [6] it was 0.235 µM (active); in experiment [7], 0.209 µM (active); in experiment [3], 0.059 µM (active).

As for `Cn1cnc2c(F)c(Nc3ccc(Br)cc3Cl)c(C(=O)NOCCO)cc21`, the Potency in [1] was 0.264 µM (active); in experiment [2] it was 0.0469 µM (active); in [4], 1.66 µM (active); in experiment [6], 0.526 µM (active); in [8], 0.662 µM (active); in experiment [3], 16.6 µM (active). Further, the Potency in [9] is 0.469 µM (active).

For `O=C1CCCC2=C1C(c1[nH]ncc1Cl)N=C(Nc1nc3ccccc3o1)N2` (centres undefined), the Potency result in [1] and in experiment [8] was “inactive” throughout. For the same compound, the Potency in experiment [2] was 4.18 µM (active); in experiment [6], 5.9 µM (active); in [7], 5.26 µM (active); in [3] it was 0.662 µM (active).

As to `COc1c(Cl)cc2c([nH]c3cnccc32)c1NC(=O)c1cccnc1C`, the Potency in experiment [1] was 16.6 µM (active); in [2] it was 2.96 µM (active); in [7], 18.7 µM (active); in experiment [9], 11.8 µM (active). In addition, in experiment [4], the Potency result was “inactive”.

Turning to `Cc1[nH]c(=O)c(C#N)cc1-c1ccncc1`, in experiment [2], the Potency entry was “inactive”. Further, the Potency in [4] is 18.7 µM (active); in experiment [6] it was 14.8 µM (active); in [3] it was 9.35 µM (active).

Regarding `NNCCc1ccccc1`, the Potency entry in experiment [1], in experiment [2] and in [4] was “inactive” throughout. Further, the values for the Potency in experiment [7], in experiment [8] and in experiment [3] were 18.7 µM (active), 0.059 µM (active) and 8.33 µM (active), respectively.

As for `C#Cc1cccc(Nc2ncnc3cc(OCCOC)c(OCCOC)cc23)c1`, the Potency was 3.32 µM (active) in experiment [2], 9.35 µM (active) in [4], 18.7 µM (active) in experiment [6] and 5.26 µM (active) in experiment [9].

Consider `CC(C)C[C@H](NC(=O)[C@@H](O)[C@H](N)Cc1ccccc1)C(=O)O`, for which the Potency is 20.9 µM (active) in experiment [2]; 18.7 µM (active) in experiment [4]; 20.9 µM (active) in experiment [6]; 20.9 µM (active) in experiment [8]; 20.9 µM (active) in experiment [3]. Besides, the Potency entry in experiment [5] was “inactive”.

In the case of `CC(C)(N)C(=O)N[C@H](COCc1ccccc1)C(=O)N1CCC2(CC1)CN(S(C)(=O)=O)c1ccccc12`, the Potency result in experiment [1] and in [5] was “inactive” each time. The Potency in experiment [2] was 18.7 µM (active); in experiment [4], 7.43 µM (active); in [6], 10.5 µM (active); in [7] it was 3.72 µM (active); in [3], 16.6 µM (active); in [9] it was 5.26 µM (active).

In the case of `OC[C@H](Cc1ccccc1)Nc1nc(Oc2ccc3c(c2)CCC3)nc2c1ncn2Cc1ccc(-c2ccccc2)cc1`, the Potency entry in [1] and in [5] was “inactive” throughout.

With `CCCc1nn(C)c2c(=O)[nH]c(-c3cc(S(=O)(=O)N4CCN(C)CC4)ccc3OCC)nc12`, in [1], the Potency entry was “inactive”. Further, in experiment [7], the Potency is 18.7 µM (active).

`O=c1[nH]cnc2[nH]ncc12`: the Potency result in [1], in experiment [4], in experiment [5], in experiment [8] and in [3] was “inactive” each time.

For the compound `OCCC#Cc1nc(-c2ccc(F)cc2)c(-c2ccncc2)n1CCCc1ccccc1`, the Potency is 23.5 µM (active) in [4]; 13.2 µM (active) in experiment [5]; 26.4 µM (active) in experiment [6]; 5.9 µM (active) in experiment [8]; 16.6 µM (active) in experiment [3].

Turning to `CN[C@@H](C)C(=O)N[C@H]1CCCC[C@H]2CC[C@@H](C(=O)N[C@@H](c3ccccc3)c3cn(CCCCc4ccc(CCCCn5cc([C@@H](NC(=O)[C@@H]6CC[C@@H]7CCCC[C@H](NC(=O)[C@H](C)NC)C(=O)N76)c6ccccc6)nn5)cc4)nn3)N2C1=O`, the Potency in experiment [2] is 5.26 µM (active); in experiment [9], 18.7 µM (active).

As to `C1COC(NC(C2CC2)C2CC2)=N1`, the Potency result in experiment [2] and in [8] was “inactive” each time.

As for `Nc1nc2c(ncn2COCCO)c(=O)[nH]1`, the Potency entry in experiment [2], in [4] and in experiment [9] was “inactive” in each case.

As for `COCCNCCCn1c(C(=O)CF)c(-c2ccc(C)cc2)c2c(N)ncnc21`, the Potency entry in [4] and in experiment [5] was “inactive” throughout. Also, the Potency in [6] was 16.6 µM (active).

Take `Oc1ccc(C2CNCCc3c2cc(O)c(O)c3Cl)cc1` (centres undefined): the Potency entry in experiment [4], in experiment [5], in experiment [7] and in experiment [8] was “inactive” each time. For the same compound, the Potency in experiment [3] is 5.9 µM (active).

As for `COc1ccc(-c2oc3cc(OC)ccc3c2C(=O)c2ccc(C#N)cc2)cc1`, the Potency entry in experiment [4], in experiment [6] and in experiment [7] was “inactive” each time. Besides, the Potency in experiment [5] was 6.62 µM (active); in experiment [9], 2.09 µM (active).

For the compound `NCCCC(N)(C(=O)O)C(F)F` (centres undefined), the Potency entry in experiment [2] and in experiment [9] was “inactive” throughout. Besides, the Potency in experiment [4] was 13.2 µM (active); in [7], 20.9 µM (active); in experiment [3] it was 0.166 µM (active).

Consider `O=C(C1CC1)N1CC[C@@H](Cn2c(-c3ccc(-c4ccc5occc5c4)cc3)nc3cnccc32)C1`, for which the Potency result in [2] and in experiment [8] was “inactive” in each case. In addition, in [4], the Potency is 16.6 µM (active).

Consider `CC(C)(C)NCC(O)c1ccc(O)c(CO)c1` (centres undefined), for which the Potency result in [2], in experiment [4] and in experiment [8] was “inactive” throughout. Besides, in experiment [3], the Potency is 0.0418 µM (active).

`Cn1cc(-c2ccc3nnc(C(F)(F)c4ccc5ncccc5c4)n3n2)cn1`: the Potency in experiment [2] is 4.69 µM (active); in experiment [7] it was 0.0264 µM (active); in [3] it was 18.7 µM (active). In addition, the Potency result in experiment [4] is “inactive”.

As for `COc1ccccc1-c1cccc(-c2c(O)c3cc(C#N)c(Cl)cc3[nH]c2=O)c1`, in experiment [4], the Potency is 42.9 µM (active). Besides, the Potency result in experiment [6], in experiment [7] and in experiment [8] was “inactive” in each case.

Turning to `Cc1cc2c(C(C)C)c(O)c(O)c(C=O)c2c(O)c1-c1c(C)cc2c(C(C)C)c(O)c(O)c(C=O)c2c1O`, the Potency in [2] was 10.5 µM (active); in experiment [4], 8.33 µM (active); in experiment [7], 18.7 µM (active); in experiment [8], 18.7 µM (active); in [3], 5.9 µM (active); in experiment [9], 6.62 µM (active).

Regarding `O=c1ncn2nc(Sc3ccc(F)cc3F)ccc2c1-c1c(Cl)cccc1Cl`, the Potency entry in [4] and in experiment [5] was “inactive” each time. Also, the Potency was 4.18 µM (active) in [6] and 14.8 µM (active) in experiment [3].

In the case of `Cc1csc(NC(=O)c2sc3nc4c(c(C(F)(F)F)c3c2N)CCC4)n1`, the Potency entry in [2], in experiment [4], in experiment [8] and in [9] was “inactive” throughout. The Potency in [3] is 1.48 µM (active).

For the compound `CC(C=CC1=C(C)CCCC1(C)C)=CC=CC(C)=CC(=O)O`, the Potency was 5.9 µM (active) in [2]; 20.9 µM (active) and 4.69 µM (active) in experiment [4]; 5.9 µM (active) and 1.66 µM (active) in experiment [7]; 14.8 µM (active) and 11.8 µM (active) in experiment [8]; 16.6 µM (active) and 18.7 µM (active) in experiment [3]; 3.72 µM (active) in [9].

As for `O=S(=O)(N=Cc1c(O)ccc2ccccc12)c1cccs1`, the Potency is 3.32 µM (active) in experiment [4], 16.6 µM (active) in experiment [8] and 1.05 µM (active) in experiment [3]. In addition, the Potency result in experiment [5] was “inactive”.

With `COc1ccc(COc2cc3oc(=O)c4cc(C(C)O)ccc4c3cc2OC)cc1` (centres undefined), the Potency in [2] was 7.43 µM (active); in [4] it was 16.6 µM (active); in experiment [7] it was 26.4 µM (active); in experiment [8], 7.43 µM (active); in [3], 18.7 µM (active).
